# High-throughput results from PubChem.
# CIT2 TOR yeast: alters CIT2-GFP fluorescence in TOR pathway yeast screen; S. cerevisiae CIT2-GFP strain, flow cytometry, 3 h; 100 means same as DMSO wells; GFP response vs DMSO, % at 10 µM; actives 0.065% (n = 320,000); AID 2029;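 active means GFP response relative to DMSO above a set limit, near the screen mean plus 3 SD, cut at about 150% in these data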;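 further: ratio of well median GFP fluorescence to mean of DMSO wells on the plate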
# MEP2 TOR yeast: alters MEP2-GFP fluorescence in TOR pathway yeast screen; actives 0.51% (n = 330,000); GFP response vs DMSO, % at 10 µM; S. cerevisiae MEP2-GFP strain, flow cytometry GFP, 3 h; 100% = DMSO control level; AID 2016;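 active means GFP response versus DMSO above a set limit, roughly screen mean plus 3 SD, cut at about 180% in these data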;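 further: median GFP fluorescence of the barcode-gated MEP2-GFP cells per well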
# RPL19A-GFP yeast: modulators of TOR pathway RPL19A-GFP in S. cerevisiae | actives 0.3% (n = 330,000) | S. cerevisiae RPL19A-GFP strain, flow cytometry, 3 h; stronger effect = lower value | percent response vs DMSO, % at 10 µM;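 active means percent response vs DMSO below 50%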;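 further: median channel GFP fluorescence of the barcoded RPL19A-GFP strain; ratio of sample median GFP to plate DMSO average so 100% = DMSO; lower means less RPL19A-GFP as with rapamycin TOR inhibition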
# LAP4-GFP MLPCN: modulators of TOR pathway LAP4-GFP in S. cerevisiae; S. cerevisiae LAP4-GFP multiplex, flow cytometry GFP, 3 h; median GFP as percent of DMSO wells; GFP response vs DMSO, % at 10 µM; actives 0.34% (n = 320,000);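 active means GFP response vs DMSO above a set limit, about the screen mean plus 3 SD, cut at about 150% in these data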
# AGP1 TOR yeast: alters AGP1-GFP fluorescence in TOR pathway yeast screen. S. cerevisiae AGP1-GFP multiplex flow cytometry, 3 h; GFP as percent of DMSO wells. GFP response vs DMSO, % at 10 µM. actives 0.02% (n = 320,000). AID 2066;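 active means GFP response relative to DMSO above a set limit, near screen average plus 3 SD, cut at about 150% in these data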;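 further: median GFP channel fluorescence of the gated AGP1 strain per well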
# LAP4 cherry2: second confirmation of modulators of TOR reporter LAP4-GFP in yeast; shares compounds with LAP4-GFP MLPCN; S. cerevisiae LAP4-GFP strain, flow cytometry GFP, 3 h; GFP response vs DMSO, % at 10 µM; actives 20% (n = 590); AID 2621;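 active means GFP signal as percent of the solvent control above about 150%, meaning raised reporter expression, limit read from the data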;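 further: ratio of well median GFP fluorescence to plate DMSO mean so 100% = DMSO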
# MEP2-GFP pick2: second confirmation of modulators of TOR reporter MEP2-GFP in yeast; shares compounds with LAP4-GFP MLPCN; actives 10% (n = 590); GFP response vs DMSO, % at 10 µM; S. cerevisiae MEP2-GFP strain, flow cytometry GFP, 3 h;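 active means GFP signal above 150% of the solvent control wells, that is a rise of more than half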;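 further: median channel GFP fluorescence of all gated yeast cells per well; ratio of median GFP to plate DMSO average so 100% = DMSO level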
# RPL19A-GFP pick2: yeast RPL19A-GFP TOR reporter modulation, second cherry pick; actives 3% (n = 590); shares compounds with LAP4-GFP MLPCN; GFP response vs DMSO, % at 10 µM; S. cerevisiae RPL19A-GFP strain, flow cytometry GFP, 3 h; stronger effect = lower value; 100% means same as DMSO wells;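 active means under 65% GFP response relative to DMSO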;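 further: median GFP channel fluorescence per well over the all cells gate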
# CIT2-GFP pick2: yeast CIT2-GFP TOR reporter modulation, second cherry pick; shares compounds with LAP4-GFP MLPCN; S. cerevisiae CIT2-GFP strain, flow cytometry GFP, 3 h; DMSO control wells read 100%; GFP response vs DMSO, % at 10 µM; actives 8% (n = 590); AID 2624;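 active means GFP response vs DMSO above about 150%, limit read from the data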;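 further: median green fluorescence per well over all gated yeast cells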
# AGP1-GFP pick2: second confirmation of modulators of TOR reporter AGP1-GFP in yeast | shares compounds with LAP4-GFP MLPCN | percent response vs DMSO, % at 10 µM | S. cerevisiae AGP1-GFP strain, flow cytometry GFP, 3 h | 590 tested, under 10 active;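 active means over 150 percent of DMSO response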;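 further: median GFP channel fluorescence over all cells without mother daughter split; sample median GFP divided by mean DMSO control so 100% equals DMSO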
# Yeast autofluor: yeast s288c autofluorescence artifact, counter-screen. 610 tested, under 10 active. shares compounds with LAP4-GFP MLPCN. fluorescence change (kMESF span) at 33 µM. S. cerevisiae s288c, 520 nm autofluorescence, flow cytometry, 3 h; stronger effect = higher value; zero means same as solvent-only cells;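 active means fluorescence span over the dose series, or activity score, above about 33, limit read from the data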
# The depositor's hits bear a star; . = not tested or not shown. Compounds with a hit are over-represented: about 0.93% of the library has one in this group of screens.
SMILES,CIT2 TOR yeast,MEP2 TOR yeast,RPL19A-GFP yeast,LAP4-GFP MLPCN,AGP1 TOR yeast,LAP4 cherry2,MEP2-GFP pick2,RPL19A-GFP pick2,CIT2-GFP pick2,AGP1-GFP pick2,Yeast autofluor
O=S1(=O)C=C(Sc2nc3ccccc3s2)c2ccccc21,86.8,91.2,91.7,172.1*,90.0,175.0*,106.5,103.8,141.4,94.3,0.2
Cc1ccc(-c2nc(N)c3c(-c4ccc(C)cc4)nn(C(C)(C)C)c3n2)cc1,95.2,100.0,100.8,98.1,96.1,112.2,120.5,105.5,132.1,98.6,0.1
O=S1(=O)N=C2CCCN2C(c2ccc(F)cc2)N1 (stereo not given),95.8,105.9,101.6,100.9,105.3,.,.,.,.,.,.
CC(C)C[C@]1(c2ccccc2)ON(c2ccccc2C(F)(F)F)C1=O,96.8,89.3,99.8,88.1,74.1,103.8,99.8,104.8,112.0,99.4,-0.1
CCC(C(=O)NC1CCCCC1)N(Cc1cccs1)C(=O)CCC(=O)Nc1cc(C)on1 (stereo not given),104.1,105.2,102.6,99.4,107.2,.,.,.,.,.,.
Cc1onc(-c2ccccc2)c1C(=O)OCC(=O)N1CCN(c2ccccc2)CC1,96.6,103.5,100.8,111.0,113.2,.,.,.,.,.,.
Cc1ccc2occ(/C=N/NC(=O)[C@@H](N)Cc3ccccc3)c(=O)c2c1,93.0,98.1,99.8,108.0,106.3,.,.,.,.,.,.
N=C1/C(=C\c2coc3ccccc3c2=O)C(=O)N=C2SC(c3ccncc3)=NN12,94.7,100.4,64.0,120.1,65.7,139.3,108.3,83.3,162.7*,82.3,18.2
O=C(Nc1cccc(-c2csc(Nc3ccccc3)n2)c1)c1ccccc1,90.3,97.9,98.4,153.4*,81.8,108.7,103.2,97.1,91.6,93.3,0.1
COc1ccccc1/C=C\C=N\NC(=O)c1ccco1,100.4,94.4,100.4,105.4,98.9,.,.,.,.,.,.
Cc1cc2c(C)nc3ccccc3c2o1,102.4,170.4,64.4,91.7,26.6,94.2,92.6,102.7,107.1,97.8,.
Cc1cccc(N2C(=O)CC(Sc3ncn[nH]3)C2=O)c1 (stereo not given),78.2,90.3,93.2,139.6,92.8,.,.,.,.,.,.
CCN1CCN(C(=O)CCc2nnc3ccc(N4CCC5(CC4)OCCO5)nn23)CC1,106.4,99.2,97.8,97.9,103.3,.,.,.,.,.,.
O=C(OCn1ncc(Br)c(Br)c1=O)c1ccccc1Cl,84.4,89.8,87.5,203.1*,96.4,.,.,.,.,.,0
CC1CCN(c2nc(N3CCCCC3)nc(N3CCCCC3)n2)CC1,90.8,97.9,97.5,113.1,97.8,.,.,.,.,.,.
COc1ccc(C(=O)OCc2c(-c3ccccc3)ncc3ccccc23)cc1,90.2,110.8,97.7,151.2*,104.0,117.3,101.5,96.0,107.4,95.7,.
Cc1cc(-c2cc(C(=O)NCc3ccccc3)on2)nc(S(C)(=O)=O)n1,88.1,98.0,95.1,102.7,97.1,101.9,98.2,100.7,100.7,99.3,.
Nc1c(C(=O)NC2CC2)sc2nc3c(c(-c4ccco4)c12)CC/C3=C/c1ccco1,85.7,261.4*,70.6,195.4*,38.5,141.3,113.1,105.9,118.7,100.6,.
NS(=O)(=O)c1ccc(CCNC(=O)C(=O)c2cn(CC(=O)N3CCOCC3)c3ccccc23)cc1,171.3*,113.2,98.9,104.3,109.2,102.9,101.5,99.2,106.3,99.4,.
Cc1ccc2[nH]cc(/C=C/c3cc[n+](C)cc3)c2c1,146.7,216.6*,114.9,150.8*,104.7,.,.,.,.,.,5.44
O=C1C2C3C=CC(C4CC34)C2C(=O)N1/N=C/c1ccc(-c2ccc([N+](=O)[O-])cc2)o1 (stereo not given),101.1,101.0,101.9,88.9,99.4,.,.,.,.,.,.
CCN(Cc1ccccc1)C(=O)C(=O)c1cn(CC(=O)N2CCCC2)c2ccccc12,178.0*,104.7,101.6,101.7,111.6,98.1,101.5,100.0,106.3,102.2,.
COC(=O)c1sc(-c2ccc(Cl)cc2)cc1NC(=O)COCC(=O)O,82.0,97.2,94.5,121.3,92.9,.,.,.,.,.,.
COc1cc(C=C2C(=O)c3ccccc3C2=O)cc(OC)c1,89.3,91.4,93.1,119.6,90.6,99.2,96.1,97.8,105.7,100.7,0
O=C(CCS(=O)(=O)c1ccc2c(c1)NC(=O)CS2)NCCc1ccccc1,99.5,80.8,87.7,158.8*,104.7,99.2,103.1,97.4,97.3,99.5,.
SMILES,CIT2 TOR yeast,MEP2 TOR yeast,RPL19A-GFP yeast,LAP4-GFP MLPCN,AGP1 TOR yeast,LAP4 cherry2,MEP2-GFP pick2,RPL19A-GFP pick2,CIT2-GFP pick2,AGP1-GFP pick2,Yeast autofluor
Cc1ccc(C)c(/C=C/C(=O)c2ccccc(=O)c2O)c1,72.5,95.8,90.6,135.0,67.4,145.3,167.7*,77.7,151.6*,82.0,13.8
CCOc1ncccc1C(=O)Nc1cccc(S(=O)(=O)N2CCOCC2)c1,84.4,90.8,88.4,97.8,95.7,.,.,.,.,.,.
CC(=O)c1cccc(-n2nnnc2SCC(=O)Nc2cc(C)on2)c1,98.5,100.6,100.7,104.7,100.7,.,.,.,.,.,.
OCCN(CCO)Cc1csc2ccccc12,99.2,104.2,98.2,89.5,96.2,.,.,.,.,.,.
CC(C)[C@@]1(c2ccccc2)ON(c2ccccc2C(F)(F)F)C1=O,104.8,93.6,99.0,109.7,100.4,105.2,96.1,102.1,104.3,97.1,-0.2
CCCNC(=O)CN(C)CC(=O)Nc1ccccc1C#N,94.8,90.9,95.9,105.3,102.8,.,.,.,.,.,.
COc1ccc(C(C(=O)NC(C)(C)C)N(C(=O)CCC(=O)Nc2cc(C)on2)c2ccc3c(c2)OCCO3)cc1 (stereo not given),108.1,105.3,106.3,103.3,110.1,.,.,.,.,.,.
CSc1cccc(NC(=O)C2CCCN(S(=O)(=O)c3ccc(F)cc3)C2)c1 (stereo not given),96.1,104.9,104.9,102.9,109.2,.,.,.,.,.,.
COc1ccc(S(=O)(=O)N2CCc3ccccc32)cc1C(=O)NC1(C)CCS(=O)(=O)C1 (stereo not given),165.3*,171.9,116.6,158.2*,125.3,97.2,94.3,100.0,104.3,97.2,.
COc1cc(/C=N/NC(=O)c2ccoc2C)ccc1O,103.0,116.3,102.1,77.5,34.7,.,.,.,.,.,.
N/C(Cc1ccc(Cl)cc1)=N\OC(=O)c1ccccc1,110.7,105.8,81.8,192.4*,62.1,218.4*,165.9*,89.9,225.3*,76.5,1.7
